Test results taken from PubChem BioAssay AID504592 (Broad Institute, 2011).
The campaign covered roughly 1,100 compounds. About 540 (49%) were called active. Roughly 5% stayed inconclusive and do not appear here. The set was probably picked from earlier hits. Only a sample is shown. A number with no mark means an inactive call. No stated cut-off is given here; in the data, active means inhibition above about 54%; inconclusive means no clear call, values can overlap the other calls; inactive means below that.

Experiment: prion 5' UTR mRNA inhibition, cherry-pick retest (AID 504592)
Settings: cell-based prion protein 5' UTR reporter, plate reader; at 2.5 µM; hits give high values

Structure (SMILES) | inhibition
CCCCNS(=O)(=O)CCNCc1ccccc1OC | -14.3%
O=C(C1=C[C@H](c2coc3ccccc3c2=O)C[C@H](OCc2ccc(CO)cc2)O1)N1CCN(Cc2ccccc2)CC1 | -63.6%
CC(=O)c1ccc(Oc2cc(C)nc(-n3nc(C)cc3C)n2)cc1 | 83.7% (active)
COC1C(O)C(C)OC(OC2CCC3(C=O)C(CCC4C3CCC3(C)C(C5=CC(=O)OC5)CCC43O)C2)C1O (stereo unspecified) | 91.9% (active)
CC12CCC3C(CCC4CC(=O)CCC43C)C1CC(=NO)C2=O (stereo unspecified) | 0.372%
O=C(CN1C(=O)c2ccccc2S1(=O)=O)N1CCc2ccccc21 | 80% (active)
OCC1(Cc2ccccc2)CCN(Cc2cc3ccccc3o2)CC1 | -6.23%
C=CCOc1ccc(/C=C2\SC(=S)N(CCC(=O)O)C2=O)cc1 | 61.2% (active)
O=C(CSc1ncnc2sccc12)N1CCN(C(=O)c2cccs2)CC1 | 9.5%
Oc1ccc(N2CCN(C(=S)NCc3ccccc3)CC2)cc1 | -21.4%
COc1ccc(C2=Nn3c(nnc3-c3ccccc3OC)SC2)cc1OC1CCCC1 | 79.2% (active)
COc1ccc(OC)c(Cc2cnc3nc(N)nc(N)c3c2C)c1 | -3.64%
CCC(C)(O)C(=O)OC1C(=O)OC2CC3C(C)=CC(=O)C(O)C3(C)C3C4(O)OCC23C1C(C)C4O (stereo unspecified) | 83% (active)
O=C(Nc1ccc2c(c1)OCCO2)C1CCCC1 | 33.2%
O=c1oc2ccccc2cc1-c1cn(-c2ccccc2)c(=S)[nH]1 | 86.9% (active)
CCOc1cc(NS(=O)(=O)c2ccc(OC)cc2)c(OCC)cc1NC(C)=O | -19.5%
Cc1ccc2nc(-c3ccc(Br)cc3)cn2c1 | 40%
Cc1cc(Nc2ccccc2)n(C(=O)c2ccc(N)cc2)n1 | 12%
CSc1nc(-c2ccccc2)nc(C(Cl)Cl)n1 | 89.8% (active)
COc1ccccc1N1CCN(C(=O)c2cc(=O)c3cc(C)cc(C)c3o2)CC1 | 91.6% (active)
Cc1ccc(-c2cn3cc(C)ccc3n2)cc1 | 89.9% (active)
COc1ccc(C(=O)/C=C/Nc2ccccn2)cc1 | 73.9% (active)
Cc1ccc(-c2cccc([C@H]3[C@@H]4C=CC[C@@H](C)[C@@H]4C(=O)N3Cc3ccccc3)c2)cc1 | -13.7%
COc1cc(OC)cc(C(=O)N[C@H](C(=O)Nc2nc3ccccc3[nH]2)C(C)C)c1 | 44.9%
COc1cc([N+](=O)[O-])ccc1NC(=S)N1CCN(c2ccccn2)CC1 | -10.7%
CC(=O)OC1C2(CC3N4C(=O)C5(CO)SSC4(CC31O)C(=O)N5C)OC(C)C(C)(C)C2=O (stereo unspecified) | 98.2% (active)

Structure (SMILES) | inhibition
C=CCn1c(C)cc(C2=NNC(=NCC)SC2)c1C | 95.3% (active)
Cc1ccc(S(=O)(=O)Nc2nc3ccccc3s2)cc1[N+](=O)[O-] | 79.1% (active)
CCCOC(=O)c1[nH]c2c(c1C)C(=O)CC(c1cccs1)C2 (stereo unspecified) | 88.2% (active)
CC(C)(C)c1ccc(Oc2ccc(N)cc2)cc1 | 85.6% (active)
Cc1ccc(/C=N/NC(=O)COc2ccccc2-c2ccccc2)cc1 | 87.8% (active)
CN(c1ccc2nc3ccccc3c(=O)n2n1)C1CCCCC1 | 86.2% (active)
Nc1ccc(OCC(O)C[n+]2ccc(CCS(=O)(=O)[O-])cc2)cc1 (stereo unspecified) | -71.6%
CCC(C)Cn1c(O)cc2nn(-c3nc4ccccc4s3)c(=O)c-2c1C (stereo unspecified) | 89.8% (active)
CC(C)(C)C1CCc2c(sc3nc(SCC(N)=O)nc(N)c23)C1 (stereo unspecified) | -25.3%
Clc1ccc2nc(-c3ccccc3)nc(C(Cl)Cl)c2c1 | 89.1% (active)
Cc1ccc(CCC(=O)Nc2ncc(Cc3cc(Cl)ccc3Cl)s2)o1 | 89.3% (active)
O=C(NNC(=O)c1ccccc1O)c1ccccc1O | 62.2% (active)
O=C1[C@@H](c2ccccc2)[C@@H](c2ccccc2)N1c1cccnc1 | -4.06%
COC(=O)Cc1[nH]n(-c2nc3ccccc3s2)c(=O)c1C(C)=Nc1ccc(OC)cc1 | 80.6% (active)
Cc1cc(NC(=O)/C=C/C(=O)N(CC(=O)NC2CCCC2)c2ccc(F)cc2)no1 | 15.5%
CC1Cc2ccccc2N1C(=O)c1cc2sccc2n1Cc1ccccc1 (stereo unspecified) | -33.3%
CN(CCO)c1ccc(/C=N/Nc2nncc3ccccc23)cc1 | 72.6% (active)
O=C1/C(=C\c2ccc([N+](=O)[O-])cc2)CS(=O)(=O)C/C1=C/c1ccc([N+](=O)[O-])cc1 | 85.3% (active)
C/C(=N\NC(=O)c1cc2c(s1)CCC(C)C2)c1cccnc1 (stereo unspecified) | -16.9%
CN(NC(=O)c1ccccc1F)c1nc(C(F)(F)F)nc2ccccc12 | 86.4% (active)
COc1ccc(C(=O)Nc2ccccc2C(=O)N/N=C/c2ccc(O)c(OC)c2)cc1 | 71.2% (active)
NC(=O)c1ccc(NC(=O)COC(=O)c2ccc([N+](=O)[O-])cc2)cc1 | 91.9% (active)
COc1cc(SC)ccc1C(=O)Nc1nc(C)cs1 | 79% (active)
COc1cccc2c1C(=O)c1c(O)c3c(c(O)c1C2=O)CC(O)(C(C)=NNC(=O)c1ccc(Cl)c(Cl)c1)CC3OC1CC(N)C(O)C(C)O1 (stereo unspecified) | 82.4% (active)
CCn1c(=O)c(=O)[nH]c2c(=O)oc3ccc(S(=O)(=O)Nc4ccc(OC)cc4)cc3c21 | -6.15%
